This note sets out measurements from ChEMBL document CHEMBL1201862, “PubChem BioAssay data set” (2004).

About 25,000 (6.9%) of roughly 360,000 compounds were called active. Another 9% or so got no clear call; they are omitted. The rule behind the calls is not given here. Only a selection was taken, and actives are over-represented in it overall.

Sequence of Luciferin 4-monooxygenase (Photinus pyralis) (P08659 whole entry): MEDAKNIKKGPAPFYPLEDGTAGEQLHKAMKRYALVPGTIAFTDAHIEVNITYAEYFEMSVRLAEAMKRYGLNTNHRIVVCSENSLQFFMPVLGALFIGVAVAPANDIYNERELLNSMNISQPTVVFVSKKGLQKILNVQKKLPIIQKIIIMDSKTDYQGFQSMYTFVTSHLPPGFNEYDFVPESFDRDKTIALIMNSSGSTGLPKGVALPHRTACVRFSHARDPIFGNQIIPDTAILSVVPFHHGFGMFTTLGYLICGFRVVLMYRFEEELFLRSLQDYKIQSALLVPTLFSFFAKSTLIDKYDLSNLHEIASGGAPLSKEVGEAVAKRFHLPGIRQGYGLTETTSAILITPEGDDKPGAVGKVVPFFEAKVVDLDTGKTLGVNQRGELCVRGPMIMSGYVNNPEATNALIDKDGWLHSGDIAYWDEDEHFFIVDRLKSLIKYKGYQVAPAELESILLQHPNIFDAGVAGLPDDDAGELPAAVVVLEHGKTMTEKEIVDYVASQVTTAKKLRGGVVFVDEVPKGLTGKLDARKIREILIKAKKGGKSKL

The experiment concerns the target Luciferin 4-monooxygenase (Photinus pyralis) (UniProt P08659). Kind of experiment: qHTS profiling assay for firefly luciferase inhibitor/activator using purified enzyme and Km concentrations of substrates (counterscreen for miR-21 project). [Related pubchem assays (depositor defined):AID2288, AID2289, AID2598, AID411]. The class given is functional. In general terms: qHTS replaces the single test concentration by a dilution series.
On to `O=C(O)c1cc(-c2ccc(F)cc2F)ccc1O`, for which the Potency was 15.1 µM (active).
As for `Cn1c(NCCN2CCOCC2)nc2c1c(=O)n(Cc1cccc(Cl)c1)c(=O)n2C`, the Potency entry is “inactive”.
The result for `Cc1ccccc1N=C(S)N(CCCN1CCOCC1)Cc1cccnc1` reads “inactive”; that for `O=C(NC1CCCC1)c1cc(Cl)ccc1[N+](=O)[O-]`, “inactive”.
